# HepG2 tox – HepG2 cytotoxicity, counter-screen for TGF-b inhibitors. 410,000 compounds, 0.76% hits. Potency, µM (doses to about 46.1 µM), actives largely listed as cytotoxic. HepG2 CAGA-GFP viability, ATP luminescence, 18 h
#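 CellTiter-Glo luminescence gave cytotoxicity after 18 hours at 37 degrees C. The cells were HepG2 CAGA-GFP in 1% FBS DMEM, stimulated with 500 pg/mL TGF-beta after compound addition. %Activity was normalised to no-cell wells (complete cell-killing) and DMSO (no toxicity), and curves were fitted and classified.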
# IL-1B inflam inh – inflammasome signaling inhibition, IL-1 beta readout | activity change, % at 57.5 µM | THP-1 LPS/ATP IL-1B secretion, AlphaLISA, 16 h; active compounds read low | 360,000 compounds, 4.7% hits; in the data active = activity change below about -50%; inconclusive = mostly about -30% to -49%
#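 THP-1 cells pretreated 1 hr with compounds (up to 57.5 uM final), then stimulated with LPS (250 ng/mL final) plus ATP (1.25 mM final); secreted IL-1B measured by AlphaLISA after 16 hr, decreased signal indicating inhibition.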
# DT40 TDP1 CPT – DT40-hTDP1 cell growth loss with CPT; 420,000 compounds, 12% hits; chicken DT40 Tdp1-/-;hTDP1 cells + 20 nM CPT, ATP luminescence, 48 h; Potency, µM (doses to about 46.2 µM), most hits filed as inhibitors; note: nearly all actives have a fitted effect of over 55% in size
#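 Chicken DT40 Tdp1-/- cells stably complemented with human TDP1 were seeded at 400 cells/well in medium containing 20 nM camptothecin, exposed to pin-transferred compounds, and grown at 37 °C for at least 48 hr. Viability was read as ATP luminescence.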
# DT40 TDP1 no CPT – qHTS for Inhibitors of human tyrosyl-DNA phosphodiesterase 1 (TDP1): qHTS in cells in absence of CPT; DT40 Tdp1-/- hTDP1 cells, no CPT, ATP luminescence, 48 h; Potency, µM (titrated, usually from 46.2 µM), hits mostly inhibitors; 420,000 compounds, 15% hits; note: nearly all actives have a fitted effect of over 55% in size
#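 Luminescent ATP content (CellTiter-Glo) served as the growth readout. Knockout chicken DT40 cells expressing human TDP1 were exposed to compounds without camptothecin for a minimum 48 hr at 37 °C.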
# ASM inhibitor – inhibitors of human secretory acid sphingomyelinase; P17405; placental ASM, HMU-PC fluorogenic substrate, 60 min; Potency, µM (titrated, usually from 57.5 µM), hits mostly inhibitors; 340,000 compounds, 0.006% hits; AID 504937
# Target sequence (P17405 47-631 limits assumed): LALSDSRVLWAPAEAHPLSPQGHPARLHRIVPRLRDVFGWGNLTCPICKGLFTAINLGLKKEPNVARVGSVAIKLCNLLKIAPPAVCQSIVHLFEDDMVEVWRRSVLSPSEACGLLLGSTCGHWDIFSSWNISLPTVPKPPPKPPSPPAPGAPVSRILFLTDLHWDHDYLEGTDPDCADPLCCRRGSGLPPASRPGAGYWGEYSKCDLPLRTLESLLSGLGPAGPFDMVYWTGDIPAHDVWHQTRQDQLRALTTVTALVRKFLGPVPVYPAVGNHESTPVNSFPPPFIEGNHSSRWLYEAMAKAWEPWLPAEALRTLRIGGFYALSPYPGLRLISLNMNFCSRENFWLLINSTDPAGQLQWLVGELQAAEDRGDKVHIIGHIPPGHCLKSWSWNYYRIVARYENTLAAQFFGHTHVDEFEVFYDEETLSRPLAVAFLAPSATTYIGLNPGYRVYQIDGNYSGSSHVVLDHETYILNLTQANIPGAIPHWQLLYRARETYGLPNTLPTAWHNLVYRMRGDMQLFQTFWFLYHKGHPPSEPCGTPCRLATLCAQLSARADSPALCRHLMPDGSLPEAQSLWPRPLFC
#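 Human placenta-derived ASM enzyme was preincubated with compound for 10 minutes at room temperature, then given fluorogenic substrate HMU-PC0 (9 uM final) for 60 minutes at 37 °C; a pH 10 stop preceded fluorescence reading at Ex 386/Em 447 nm.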
# TGFb SMAD3 inh – TGF-b pathway inhibition. Potency, µM (doses to about 46.1 µM), actives largely listed as inhibitors. 410,000 compounds, 1.2% hits. HepG2 CAGA-GFP TGF-b/SMAD3 reporter, GFP fluorescence, 18 h; TGF-beta stimulated, 500 pg/mL final; note: nearly all actives have a fitted effect of over 65% in size
#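 Using HEPG2 CAGA-GFP reporter cells at 1000 cells/well, we pinned test compounds, stimulated with recombinant TGF-beta (500 pg/mL final) and measured total well GFP after 18 h.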
# Hits are given with their value; - = inactive; ? = inconclusive; . = no result given; [ ] = remark or other dose. Sampled rows, rich in hits. Any-hit rate of the full collection: about 19%. Unless noted, calls come from the whole dose curve; as a rule, active = well fitted curve in the direction sought with a large enough effect; inconclusive = small, poorly fitted or top-dose-only effect, or another doubt; inactive = no such curve, though single readings can be large; an effect the other way counts as inactive or inconclusive.
SMILES,HepG2 tox,IL-1B inflam inh,DT40 TDP1 CPT,DT40 TDP1 no CPT,ASM inhibitor,TGFb SMAD3 inh
Cc1ccc(S(=O)(=O)NCc2ccccc2)cc1C(=O)N1CC(C)CC(C)C1 (stereo not given),-,-,?,18µM,-,?
Cc1cccc(C(=O)c2cn[nH]c2-c2ccc(C)cc2O)c1,-,-,-,-,-,?
CC1=C(CC(=O)c2ccccc2)C(=O)c2ccccc2C1=O,6.3µM,-,8.2µM,12µM,-,6.3µM
CC(=O)c1cccc(Nc2nc(-c3sc(N)nc3C)cs2)c1,-,-,11.6µM,16.4µM,-,-
Cc1nc2ccccc2c(=O)n1/N=C/c1cccs1,-,-,?,?,-,-
CC(=O)NCCNC(=O)CCCc1nnc2n(C)c(=O)c3sccc3n12,-,.,-,-,.,-
CCCCn1c(N)c(N(Cc2ccccc2OC)C(=O)CCC(C)C)c(=O)[nH]c1=O,-,-,-,-,-,-
COc1ccc(NC(=O)NC2CCCCCCC2)cc1OC,-,-,-,-,-,-
COc1ccc(OC)c(N=Cc2c(O)c3ccccc3oc2=O)c1,-,-,?,?,-,-
Cc1ccc2[nH]c(CN3CCC(CO)(CC4CCCCO4)CC3)c(C)c2c1 (stereo not given),-,-113,?,?,-,-
COCCNC(=O)C1CCCN(C(=O)c2ccc3sccc3c2)CC1 (stereo not given),-,-,-,-,.,-
COC(=O)c1ccc(COc2ncnc3ccccc23)o1,-,-,-,-,-[11.5 µM],-
Cc1ccc(NNC(=O)c2ccno2)c(C)c1,-,-,-,18µM,-,-
COC(=O)[C@@]12CCCN1[C@H](c1ccc(SC3CCCCC3)cc1)[C@H]1C(=O)N(C)C(=O)[C@H]12,-,-,?,16µM,-,-
CN(C)CCCN(C(=O)CCc1ccccc1)c1nc2ccc(Cl)cc2s1,-,.,23.1µM,23.1µM,-,?
O=C(CN1C(=O)NC2(CCOc3ccccc32)C1=O)c1ccc(F)cc1 (stereo not given),-,-,-,-,-,-
NS(=O)(=O)c1cc(C(=O)NCC2CCCCC2)ccc1Cl,-,-,-,?,-,-
N#Cc1ccccc1NC(=O)CSc1nnc(-c2ccccc2)n1-c1ccccc1,-,-,23µM,?,-,-
C[C@H](NC(=O)c1nc[nH]c1C(=O)N1CCN(c2ccccc2)CC1)c1ccccc1,-,-,-,-,-,?
OC(CNc1ccnc2cc(Cl)ccc12)CNC1CCCCC1 (stereo not given),-,-114.5,18.4µM,16.4µM,-,?
CCOc1ccc(S(=O)(=O)NCc2ccncc2)cc1NC(=O)c1ccccc1,-,-,3.7µM,1.2µM,-,?
CCc1ccccc1N(C(C)=O)c1nc(CN=C=S)cs1,-,-,23.1µM,?,-,?
COc1ccccc1N1CCN(c2ncnc3c2nnn3C)CC1,-,.,?,?,.,-
COC(=O)c1ccccc1NC(=O)CCn1c(=O)oc2ccccc21,-,-,-,-,-,-
Cc1ccc(S(=O)(=O)c2cc3c(=O)n4ccccc4nc3n(CCCN3CCOCC3)c2=N)cc1C,-,-72,?,-,-,-
SMILES,HepG2 tox,IL-1B inflam inh,DT40 TDP1 CPT,DT40 TDP1 no CPT,ASM inhibitor,TGFb SMAD3 inh
COC(=O)C1=C(COc2ccccc2)NC(=O)NC1c1ccc2ccccc2c1 (stereo not given),-,-,?,23.1µM,-,-
CN(C)S(=O)(=O)c1ccccc1N=C=S,-,-,-,-,-,-
COc1c(C)cc(C(O)c2ncc(-c3ccccc3)[nH]2)cc1C (stereo not given),-,-60.5,?,?,.,-
CCCCN(CC)CCNC(=O)c1cc2c(=O)n(C)c3ccccc3c2n1C,-,-80.0,18.4µM,14.6µM,-,-
CCn1c(SCC(=O)Nc2cc(C)on2)nc2c(c1=O)SC(C)C2 (stereo not given),-,-,-,?,-,-
CCC(=O)Nc1ccc(-c2nc3ncccc3o2)cc1C,-,.,-,-,.,-
Nc1sccc1C(=O)N1CCN(c2ccccc2)CC1,.,-,18µM,16µM,.,.
NC(=O)N/N=C/c1cn(CC(=O)Nc2ccc(F)cc2)c2ccccc12,-,.,-,?,-,-
COc1ccc(CN2CCN(Cc3ccc(C(F)(F)F)cc3)CC2)cc1,-,?,?,23µM,-,?
CCOc1ccc2oc(-c3ccccc3)c(C(N)=O)c2c1,-,-,-,-,-,-
C=CCn1c(C)cc(/C([O-])=C(/C(=S)Nc2ccc(OC(F)F)cc2)[n+]2ccc(N(C)C)cc2)c1C,-,-,25.9µM,18.4µM,-,-
C=C(C)CCOC(=O)C(CC(=O)O)NCc1ccco1 (stereo not given),-,-,-,-,-,-
Cc1ccc(NC(=S)NC(=O)c2ccccc2)cc1NC(=S)NC(=O)c1ccccc1,-,-,-,?,-,-
COc1cccc(-c2cc(C(=O)Nc3cccnc3)no2)c1,-,-,21µM,13µM,-,-
CCCCn1c(-c2cccc(Br)c2)nc2cc3[nH]c(=O)c(C(C)C)nc3cc21,-,-52,18µM,26µM,-,?
O=C(c1cccc(Oc2ccccc2)c1)N1CCN(c2ccccn2)CC1,-,-,-,-,-,-
COc1ccccc1C(=O)NCC(=O)N1CCN(C/C=C/c2ccccc2)CC1,-,-,?,?,-,-
CCOc1ncccc1C(=O)N1CCN(S(=O)(=O)c2ccc(Br)cc2Cl)CC1,-,-,?,?,-,-
COc1ccc(/C=C/C(=O)NC(=S)NNC(=O)c2cccnc2)cc1OC,-,-,-,-,-,-
